Inconclusive results are not listed. Active and inactive are the calls of the source. Calls come from the whole dose curve; as a rule, active = well fitted curve in the direction sought with a large enough effect; inconclusive = small, poorly fitted or top-dose-only effect, or another doubt; inactive = no such curve, though single readings can be large; an effect the other way counts as inactive or inconclusive.
What was measured:
[1] = qHTS of pediatric cancer cell lines to identify multiple opportunities for drug repurposing: Confirmatory screen for NB-EBc1 cells (AID 1347115);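 note: cells exposed to compound for 48 h before the viability read; nearly all actives have a fitted effect of over 45% in size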
Method in brief: (§1)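 Cells (500-1,000/well) in growth media were settled 5 h at 37 degrees C, then given compounds for 48 h. Viability was read as CellTiter-Glo luminescence. Primary runs used MIPE at 11 points (0.78 nM-46 µM) and NPC at 8 points (0.59 nM-46 µM); follow-ups used 11 points.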

[2] = qHTS of pediatric cancer cell lines to identify multiple opportunities for drug repurposing: Confirmatory screen for SJ-GBM2 cells (AID 1347116); note: nearly all actives have a fitted effect of over 60% in size
Method in brief: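 Viability measured as metabolically active cells via CellTiter-Glo luminescence following 48 hours of compound exposure, 11-point dilutions in confirmatory testing. 500-1,000 cells/well plated 5 hours before dosing; controls were DMSO and 2.3 µM bortezomib.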

[3] = qHTS of pediatric cancer cell lines to identify multiple opportunities for drug repurposing: Confirmatory screen for U-2 OS cells (AID 1347122); note: nearly all actives have a fitted effect of over 65% in size
Method in brief: as §1

[4] = qHTS of pediatric cancer cell lines to identify multiple opportunities for drug repurposing: Confirmatory screen for Rh41 cells (AID 1347123);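 note: 48 h compound exposure; nearly all actives have a fitted effect of over 60% in size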
Method in brief: as §1

[5] = qHTS of pediatric cancer cell lines to identify multiple opportunities for drug repurposing: Confirmatory screen for Rh18 cells (AID 1347125); note: nearly all actives have a fitted effect of over 55% in size
Method in brief: as §1

[6] = qHTS of pediatric cancer cell lines to identify multiple opportunities for drug repurposing: Confirmatory screen for TC32 cells (AID 1347118);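 note: cells exposed to compound for 48 h before the read; nearly all actives have a fitted effect of over 65% in size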
Method in brief: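 Measured quantity: luminescence from CellTiter-Glo, reflecting metabolically active TC32 cells following 48 h of compound. Curves came straight from multi-point titrations, with 8 or 11 points in primary and 11 in confirmatory screening.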

[7] = qHTS of pediatric cancer cell lines to identify multiple opportunities for drug repurposing: Confirmatory screen for control Hh wild type fibroblast cells (AID 1347121); note: nearly all actives have a fitted effect of over 70% in size
Method in brief: as §1

[8] = qHTS of pediatric cancer cell lines to identify multiple opportunities for drug repurposing: Confirmatory screen for BT-37 cells (AID 1347117); note: nearly all actives have a fitted effect of over 55% in size
Method in brief: as §1

[9] = qHTS of pediatric cancer cell lines to identify multiple opportunities for drug repurposing: Confirmatory screen for RD cells (AID 1347124);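 note: cells exposed to compound for 48 h before viability readout; nearly all actives have a fitted effect of over 65% in size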
Method in brief: as §1

[10] = qHTS of pediatric cancer cell lines to identify multiple opportunities for drug repurposing: Confirmatory screen for Rh30 cells (AID 1347126); note: nearly all actives have a fitted effect of over 55% in size
Method in brief: as §1

Measured: Potency
Potency is the fitted concentration of half-maximal effect.

CC(C)=CCC/C(C)=C/CC/C(C)=C/C(=O)OCC(=O)[C@@]1(O)CC[C@H]2[C@@H]3CCC4=CC(=O)C=C[C@]4(C)[C@H]3[C@@H](O)C[C@@]21C
active: [3] 20.8 µM | [4] 16.5 µM
inactive: [1] | [2] | [5]

CC(=O)OCC(=O)[C@@]1(O)CCC2C3CCC4=CC(=O)CC[C@]4(C)C3[C@@H](O)C[C@@]21C (stereo partly drawn)
active: [6] 26.1 µM | [4] 11.7 µM
inactive: [7] | [5]

CCC(=O)O[C@]1(C(=O)COC)[C@@H](C)C[C@H]2[C@@H]3CCC4=CC(=O)C=C[C@]4(C)C3(F)[C@@H](O)C[C@@]21C (stereo partly drawn)
active: [4] 16.5 µM
inactive: all other assays above

O=[N+]([O-])c1ccc(O)c2ncccc12
inactive: [3]
active: [1] 7.37 µM | [8] 7.37 µM | [6] 5.85 µM | [5] 10.4 µM

CO[C@@H]1[C@@H](OC)[C@H](C)[C@@](O)(CC(=O)O)O[C@H]1[C@H](C)[C@H]1O[C@@]2(CC[C@@](C)([C@H]3CC[C@@](C)([C@@H]4O[C@@H]([C@H]5O[C@](C)(O)[C@H](C)C[C@@H]5C)C[C@@H]4OC4C[C@H](OC)[C@@H](OC)[C@H](C)O4)O3)O2)C[C@H](O)[C@H]1C (stereo partly drawn)
active: [1] 1.47 µM | [2] 7.37 µM | [8] 0.522 µM | [6] 2.08 µM | [7] 8.27 µM | [3] 0.329 µM | [4] 0.465 µM | [5] 6.57 µM | [10] 7.37 µM

CCOC(=O)O[C@]1(C(=O)OCCl)CC[C@H]2[C@@H]3CCC4=CC(=O)C=C[C@]4(C)[C@H]3[C@@H](O)C[C@@]21C
not listed: [1] | [6]
inactive: all other assays above

CCCC(=O)O[C@]1(C(=O)CCl)[C@@H](C)C[C@H]2[C@@H]3CCC4=CC(=O)C=C[C@]4(C)[C@@]3(F)C(=O)C[C@@]21C
inactive: [9] | [5] | [10]

CC(C)(C)CC(=O)OCC(=O)[C@@]1(O)CC[C@H]2[C@@H]3CCC4=CC(=O)C=C[C@]4(C)[C@H]3[C@@H](O)C[C@@]21C
not listed: [4] | [10]
inactive: all other assays above

C[C@H]1C[C@@H]2[C@H]([C@@H](O)C[C@@]3(C)[C@H]2CC[C@]3(O)C(=O)CO)[C@@]2(C)C=CC(=O)C=C12
inactive: [1] | [2] | [7] | [3] | [4] | [5]

CCc1cc2cc(OC)c(OC)cc2c(Cc2ccccc2)n1
active: [4] 18.5 µM
inactive: all other assays above

CC(=O)O[C@@H]1C(=O)O[C@@H]2[C@H]1OC(=O)[C@@H]2OC(C)=O
inactive: [1] | [8] | [7] | [5]
active: [9] 1.17 µM | [10] 5.85 µM

Cc1ccc(C(=O)Oc2ccc(C(O)CNC(C)(C)C)cc2OC(=O)c2ccc(C)cc2)cc1 (stereo not drawn)
active: [6] 5.22 µM
not listed: [3] | [4]
inactive: all other assays above

Nc1ccc2cc3ccc(N)cc3nc2c1
active: [1] 13.1 µM | [2] 5.85 µM | [8] 11.7 µM | [6] 9.27 µM | [3] 9.27 µM | [4] 5.85 µM | [9] 5.22 µM | [10] 7.37 µM

CCN(CC)CC(=O)OCC(=O)[C@@]1(O)CC[C@H]2[C@@H]3CCC4=CC(=O)CC[C@]4(C)[C@H]3[C@@H](O)C[C@@]21C
active: [6] 11.7 µM
not listed: [2] | [9] | [10]
inactive: all other assays above

COc1cc(/C=C/C(N)=O)cc(OC)c1OC
inactive: [1] | [6] | [7] | [3] | [4] | [5]

COc1c(C)c2c(c(O)c1C/C=C(\C)CCC(=O)OCCN1CCOCC1)C(=O)OC2
active: [1] 0.827 µM | [8] 1.31 µM | [6] 1.47 µM | [3] 0.185 µM | [4] 2.33 µM
inactive: [7]

O=c1[nH]sc2cc(Cl)ccc12
inactive: [7]
active: [1] 20.8 µM | [2] 20.8 µM | [6] 20.8 µM | [4] 1.85 µM | [10] 6.57 µM

CCC1(c2cnc[nH]2)Cc2ccccc2C1
active: [1] 20.8 µM | [8] 10.4 µM | [6] 4.14 µM | [4] 16.5 µM | [5] 16.5 µM | [10] 10.4 µM
inactive: [2] | [7]

N=C(N)c1ccc(OCCCOc2ccc(C(=N)N)cc2)cc1
active: [6] 23.3 µM | [3] 0.465 µM
not listed: [2]
inactive: all other assays above

C[C@]12CCC(=O)C=C1CC[C@@H]1[C@@H]2[C@@H](O)C[C@@]2(C)[C@H]1CC[C@]2(O)C(=O)COC(=O)CCC(=O)O
not listed: [1] | [6]
inactive: all other assays above

CCCCC(=O)OCC(=O)[C@H]1[C@H](C)C[C@H]2[C@@H]3C[C@H](F)C4=CC(=O)C=C[C@]4(C)[C@@]3(F)[C@@H](O)C[C@@]21C
active: [2] 20.8 µM | [8] 20.8 µM | [6] 16.5 µM | [4] 29.3 µM | [5] 20.8 µM | [10] 14.7 µM

CCCCC(CC)CNC(=O)CC(C)OC(=O)CCC(=O)O (stereo not drawn)
not listed: [6]
inactive: all other assays above

CCC1=C[C@@H]2CN(C1)Cc1c([nH]c3ccccc13)[C@@](C(=O)OC)(c1cc3c(cc1OC)N(C)[C@H]1[C@@](O)(C(=O)OC)[C@H](OC(C)=O)[C@]4(CC)C=CCN5CC[C@]31[C@@H]54)C2
active: [2] 0.0522 µM | [8] 0.0261 µM | [6] 0.0165 µM | [3] 0.185 µM | [9] 0.0293 µM
inactive: [7] | [5]

CN(C)CCN(Cc1ccsc1)c1ccccn1
not listed: [3] | [6]
inactive: all other assays above

CC(=O)OCC(=O)[C@@]1(O)[C@H](OC(C)=O)C[C@H]2[C@@H]3CCC4=CC(=O)C=C[C@]4(C)[C@@]3(F)[C@@H](O)C[C@@]21C
not listed: [2] | [6] | [10]
inactive: all other assays above

Cc1nc(N)nc(N)c1-c1ccc(Cl)c(Cl)c1
inactive: [7] | [4] | [5] | [10]
active: [6] 0.147 µM | [9] 2.61 µM

CC(=O)[C@@]1(O)CC[C@H]2[C@@H]3C[C@H](C)C4=CC(=O)CC[C@]4(C)[C@H]3CC[C@@]21C
active: [2] 1.17 µM | [6] 10.4 µM | [9] 0.827 µM | [10] 0.414 µM
not listed: [4]
inactive: all other assays above

C[C@H]1C[C@H]2[C@@H]3CCC4=CC(=O)C=C[C@]4(C)[C@H]3C(=O)C[C@]2(C)[C@@]1(O)C(=O)CO
active: [1] 8.27 µM | [2] 4.65 µM | [8] 2.93 µM | [9] 2.93 µM | [5] 3.29 µM

Cc1cc(OCCOCC[N+](C)(C)Cc2ccccc2)ccc1C(C)(C)CC(C)(C)C
active: [1] 16.5 µM | [2] 14.7 µM | [8] 10.4 µM | [6] 2.93 µM | [7] 20.8 µM | [3] 23.3 µM | [4] 7.37 µM | [9] 10.4 µM | [5] 18.5 µM | [10] 13.1 µM

Nc1c2ccccc2nc2ccccc12
active: [1] 6.57 µM | [2] 3.29 µM | [8] 2.93 µM | [6] 2.93 µM | [3] 14.7 µM | [4] 16.5 µM | [9] 3.29 µM | [5] 4.65 µM | [10] 7.37 µM

CCCC(=O)O[C@]1(C(=O)COC(=O)CC)CC[C@H]2[C@@H]3CCC4=CC(=O)CC[C@]4(C)[C@H]3[C@@H](O)C[C@@]21C
active: [6] 8.27 µM
inactive: [1] | [8] | [7] | [5]

CC[C@@]1(O)C(=O)OCc2c1cc1n(c2=O)Cc2c-1nc1ccccc1c2/C=N/OC(C)(C)C
active: [1] 0.0052 µM | [2] 0.0928 µM | [8] 0.0093 µM | [6] 0.0052 µM | [4] 0.522 µM | [5] 0.465 µM | [10] 0.522 µM

Source: PubChem BioAssay (NCATS)
